High-throughput results: PubChem BioAssay, several laboratories
This is a sample that favours compounds with a hit; in the whole collection about 3.8% have one here.
tim10-1 inh: tim10-1 yeast growth inhibition | S. cerevisiae tim10-1 ts strain growth, BacTiter-Glo, 24 h | inhibition, % at 20 µM | actives 2.2% (n = 330,000) | AID 463190;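 active = inhibition of at least 40%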;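 also: mutant grown at 25 °C; 0% = DMSO wells with yeast and 100% = wells holding no yeast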
Beta2AR agonist: agonists of human beta-2 adrenergic receptor inducing internalization | actives 0.43% (n = 340,000) | Am2.2-beta2AR cells, FAP receptor internalization, flow cytometry | response, % (no concentration beside the values) | P07550 | AID 504454;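 active = response above a set limit, near 3 SD of response in nonfluorescent compounds, cut at about 42% in these data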
Target sequence (P07550 whole entry, looked up): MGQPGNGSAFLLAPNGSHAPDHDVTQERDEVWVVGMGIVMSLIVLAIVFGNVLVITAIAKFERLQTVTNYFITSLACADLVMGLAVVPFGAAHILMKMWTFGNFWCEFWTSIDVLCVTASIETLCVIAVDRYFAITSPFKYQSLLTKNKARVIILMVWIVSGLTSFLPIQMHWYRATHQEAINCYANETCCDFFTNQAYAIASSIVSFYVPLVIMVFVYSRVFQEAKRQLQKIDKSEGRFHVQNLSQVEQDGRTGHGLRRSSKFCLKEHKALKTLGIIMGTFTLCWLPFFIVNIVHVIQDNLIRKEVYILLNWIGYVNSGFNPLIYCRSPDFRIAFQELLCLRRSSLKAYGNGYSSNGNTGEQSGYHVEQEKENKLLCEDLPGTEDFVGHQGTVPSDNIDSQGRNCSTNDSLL
PfHsp90 set2: inhibits growth of yeast expressing Plasmodium falciparum Hsp90 | actives 0.32% (n = 310,000) | S. cerevisiae expressing PfHsp90, BacTiter-Glo ATP, 48 h; yeast lacking PDR1 and PDR3 efflux regulators | AID 504621 | inhibition, % at 9.4 µM;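 active = every replicate shows inhibition above about 80%, whatever the replicate mean, limit read from the data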;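 also: 0% = DMSO neutral controls and 100% = 20 µM radicicol positive controls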
TIM10 inh: inhibits growth of TIM10 yeast strain; S. cerevisiae TIM10 strain growth, BacTiter-Glo luminescence, 24 h; inhibition, % at 10 µM; actives 1.4% (n = 330,000);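 active = inhibition of 40% or more at the single tested concentration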;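 also: wild-type TIM10 isogenic control strain grown at permissive 25 °C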
tim23-1 inh: inhibits growth of tim23-1 mutant yeast | S. cerevisiae tim23-1 growth, BacTiter-Glo luminescence, 24 h | inhibition, % at 20 µM | actives 1.3% (n = 330,000);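 active = growth inhibition of the mutant yeast at or above 50%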;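 also: temperature-sensitive mutant grown at 25 °C; plate controls were DMSO-treated mutant yeast for no effect and medium wells lacking yeast for full effect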
Starred values were filed as active, the others as inactive.

N#CC1=C(N)Oc2n[nH]c(-c3cccs3)c2C1c1ccncc1 (stereo not given) was read as tim10-1 inh 5, Beta2AR agonist 1, PfHsp90 set2 0, TIM10 inh -2 and tim23-1 inh 13.
CC1=NNC(=O)/C1=C\c1cn(-c2ccccc2)nc1-c1ccccc1 was read as Beta2AR agonist 82* and PfHsp90 set2 45.
CNS(=O)(=O)c1cccc(C(=O)OCC(=O)c2c(N)n(Cc3ccccc3)c(=O)n(C)c2=O)c1 was read as Beta2AR agonist 7 and PfHsp90 set2 10.
`O=C(O)c1ccc(N=N/C(=N\Nc2ccc(C(=O)O)cc2)c2ccccc2)cc1` gave tim10-1 inh 5, Beta2AR agonist 4, PfHsp90 set2 12, TIM10 inh 10 and tim23-1 inh 25.
Screening COc1ccccc1NC(=O)c1cc2c(CO)cnc(C)c2oc1=Nc1ccc(OC)c(OC)c1 returned tim10-1 inh 6, Beta2AR agonist 49*, PfHsp90 set2 19, TIM10 inh -11 and tim23-1 inh -4.
For COC(=O)C1=C(O)/C(=C\c2cc(C)n(-c3ccc(F)cc3)c2C)N=C1C the results were tim10-1 inh 33, Beta2AR agonist 69*, PfHsp90 set2 -17, TIM10 inh -15 and tim23-1 inh 25.
Screening COCCNc1oc(Cc2cccc3ccccc23)nc1C#N returned tim10-1 inh 18, Beta2AR agonist 1, PfHsp90 set2 4, TIM10 inh -7 and tim23-1 inh 29.
`O=C(CN1C(=O)NC2(CCCC2)C1=O)OCC(=O)c1cccc(Cl)c1` gave tim10-1 inh 6, Beta2AR agonist -4, TIM10 inh 2 and tim23-1 inh 12.
`Cc1ccc(C)c(OCCC(=O)Nc2cccc(S(=O)(=O)N3CCCCC3)c2)c1` gave tim10-1 inh 17, Beta2AR agonist -9, TIM10 inh 18 and tim23-1 inh 20.
COc1cc(/C=N/N=C(N)N)ccc1OCc1ccccc1Cl was read as tim10-1 inh 0, Beta2AR agonist 54*, PfHsp90 set2 14, TIM10 inh 6 and tim23-1 inh -10.
For COc1ccc(-c2nn(C)c(=O)c3ccccc23)cc1NC(=O)Cn1nc(C)c2ccccc2c1=O the results were tim10-1 inh 9, Beta2AR agonist 48*, PfHsp90 set2 -15, TIM10 inh 7 and tim23-1 inh 14.
`O=C(O)c1ccc(NC2=C(Cl)C(=O)c3ccccc3C2=O)cc1` gave tim10-1 inh 36, Beta2AR agonist 96*, PfHsp90 set2 -37, TIM10 inh 21 and tim23-1 inh 40.
`O=C(/C=C/Nc1ccc(Nc2ccccc2)cc1)c1cccs1` gave Beta2AR agonist 50* and PfHsp90 set2 -6.
Screening N#CCN1CCN(CC(=O)Nc2ccc(OCc3ccccc3)cc2)CC1 returned tim10-1 inh 16, Beta2AR agonist 42*, PfHsp90 set2 62, TIM10 inh -8 and tim23-1 inh 22.
`CC1CCCCC12NC(=O)N(CC(=O)c1ccc(Cl)s1)C2=O` (stereo not given) gave tim10-1 inh -12, Beta2AR agonist -5, PfHsp90 set2 -13, TIM10 inh -5 and tim23-1 inh 2.
For CCN(CC)S(=O)(=O)c1ccc(N2CCCCC2)c(NC(=O)C2CCN(C(=O)c3ccc(F)cc3)CC2)c1 the results were tim10-1 inh 1, Beta2AR agonist 3, PfHsp90 set2 16, TIM10 inh 6 and tim23-1 inh 10.
C#CCOCCOCCOCCNc1nc(N2CCN(C(=O)CCCCCCCCCCNC(=O)[C@H](CCCCN)n3cc(CCO)nn3)CC2)nc(N2CCN(C(=O)CCCCCCCCCCNC(=O)[C@@H]([C@H](C)O)n3cc(C)nn3)CC2)n1 was read as tim10-1 inh 24, Beta2AR agonist 87*, PfHsp90 set2 31, TIM10 inh 0 and tim23-1 inh 27.
COc1ccccc1N=Nc1ccc(O)c2ncccc12 was read as tim10-1 inh 8, Beta2AR agonist 4, PfHsp90 set2 99*, TIM10 inh 18 and tim23-1 inh 32.
Screening COc1ccc(/C=C2\CC/C(=C\c3ccc(OC)c(OC)c3)C2=O)cc1OC returned tim10-1 inh 19, Beta2AR agonist 6, PfHsp90 set2 -3, TIM10 inh 29 and tim23-1 inh 31.
Screening Oc1c(Cl)cc(Cl)c2cccnc12 returned Beta2AR agonist 10 and PfHsp90 set2 107*.
For CC(CNC(=O)c1ccc(OC2CCN(Cc3ccccn3)CC2)cc1)c1ccccc1 (stereo not given) the results were tim10-1 inh 17, Beta2AR agonist -9, PfHsp90 set2 11, TIM10 inh 12 and tim23-1 inh 14.
For CCc1cc2c(COC(=O)c3cccc(S(C)(=O)=O)c3)cc(=O)oc2cc1O the results were tim10-1 inh 1, Beta2AR agonist 61*, PfHsp90 set2 3, TIM10 inh -6 and tim23-1 inh -2.
Cc1ccc(C)c(N2N=C(C(=O)OCC(=O)N(C)c3ccccc3)CCC2=O)c1 was read as tim10-1 inh 5, Beta2AR agonist -5, PfHsp90 set2 -16, TIM10 inh -1 and tim23-1 inh 20.
`Cc1ccc(NC(=S)NCC23C=CC(O2)C2C(=O)N(c4ccc(C)cc4)C(=O)C23)cc1` (stereo not given) gave tim10-1 inh 36, Beta2AR agonist 0, PfHsp90 set2 107*, TIM10 inh 11 and tim23-1 inh 29.
For CCCC(C)NC(=O)COC(=O)c1cccc(NS(C)(=O)=O)c1 (stereo not given) the results were tim10-1 inh 6, Beta2AR agonist 1, PfHsp90 set2 11, TIM10 inh -18 and tim23-1 inh 0.
Screening CC(OC(=O)c1cccc(S(=O)(=O)N(C)C)c1)C(=O)NCC(=O)Nc1ccc(F)c(F)c1F (stereo not given) returned Beta2AR agonist -5 and PfHsp90 set2 -2.
Cc1cc(OCc2cc(C(=O)N(Cc3nccn3C)C(C)C)no2)cc(C)c1Cl was read as tim10-1 inh 16, Beta2AR agonist -1, PfHsp90 set2 -19, TIM10 inh 0 and tim23-1 inh 23.
Screening NC(=O)CN1C(=O)C(O)(CC(=O)/C=C\c2ccc3c(c2)OCO3)c2ccccc21 (stereo not given) returned tim10-1 inh 6, Beta2AR agonist 11, PfHsp90 set2 7, TIM10 inh -3 and tim23-1 inh -3.
For Cc1ccc(S(=O)(=O)N2CCCC2CNC(=O)c2ccc(F)c(F)c2)cc1 (stereo not given) the results were tim10-1 inh 7, Beta2AR agonist -18, PfHsp90 set2 11, TIM10 inh -22 and tim23-1 inh 14.
`Cc1nc(-c2cccc(S(=O)(=O)N3CC(C)OC(C)C3)c2)cs1` (stereo not given) gave tim10-1 inh 12, Beta2AR agonist -1, PfHsp90 set2 15, TIM10 inh 7 and tim23-1 inh 13.
Screening COc1ccc(C=C2C=C(C(C)(C)C)C(=O)C(C(C)(C)C)=C2)cc1OC returned tim10-1 inh 29, Beta2AR agonist 76*, PfHsp90 set2 6, TIM10 inh 22 and tim23-1 inh 40.
For COc1ccc(C(=O)NC2CCCc3ccccc32)cc1OC1CCN(C(C)=O)CC1 (stereo not given) the results were tim10-1 inh -1, Beta2AR agonist 26, PfHsp90 set2 9, TIM10 inh 5 and tim23-1 inh -3.
For CC(C(=O)Nc1ccc2c(c1)OCO2)n1cnc2c1c(=O)n(C)c(=O)n2C (stereo not given) the results were tim10-1 inh -13, Beta2AR agonist 3, PfHsp90 set2 12, TIM10 inh 7 and tim23-1 inh -1.
